Measurements from PubChem BioAssay (EPA / NIEHS).
A structure can be active in one record and inactive in another. Active and inactive are the calls of the source. How the source made its calls: active means hit-call score of the fitted dose curve at least 0.9, where 1 is the maximum; inactive means score below 0.9.

Assay: IUF_NPC1_viability_72hr: Viability Assessment at 72 hours in the Leibniz Research Institute for Environmental Medicine (IUF) Neural Progenitor Cell Proliferation Assay (NPC1) (AID 2284209)
Procedure: IUF_NPC1 is a cell-based, multiplexed assay that uses hNPC, a human primary neural progenitor cells, with measurements taken at 72 hours after chemical dosing in a 96-well plate. Human neural progenitor cells (hNPC) are generated from human fetal brain cortex at gestational week (GW) 16-19. Grown in suspension culture and under proliferative conditions (proliferation media and growth factors), these cells represent neural progenitor cell proliferation. In the NPC1 assay, hNPC's are exposed to the test compound for 72h. Cell proliferation is assessed as an increase in sphere area using automated phase contrast imaging and as incorporation of Bromodeoxyuridine (BrdU) during DNA synthesis using a luminescence-based cell proliferation ELISA. In parallel, the cell viability is assessed using an alamar blue viability assay and the cytotoxicity using a lactate dehydrogenase dependent membrane integrity assay.IUF_NPC1_viability_72hr is one of 4 assay components measured from the IUF_NPC1 assay. It is designed to measure cell viability assessed as mitochondria-dependent reduction of resazurin to resorufin using the alamar blue cell viability assay. Viability is measured as a fluorescence signal (relative fluorescence unit) in a multiplate reader. Data from the IUF_NPC1_viability component was analyzed at the endpoint IUF_NPC1_viability in the positive analysis fitting direction relative to DMSO as the negative control and baseline of activity. Using a type of viability reporter, gain or loss-of-signal activity can be used to understand viability effects.
After the cell expansion period, the cells are cultured for up to four weeks in which they are passaged every week. Between one to three days after passaging, depending on the size chosen for passaging, spheres at a size of 0.3 mm are used in the assay. For the assessment of neural progenitor cell proliferation, the spheres are plated in poly-Hema coated 96-well U-bottom plates filled with proliferation medium containing growth factors (EGF and FGF). One 0.25 - 0.35 mm big sphere is plated in the middle of each well. Within 3 days NPCs proliferate and grow in size. Cultivation during the test method is performed at 37C and 5% CO2 at a pH of 7.2-7.6. As a positive control, spheres are cultivated in the absence of growth factors (EGF and FGF), which dramatically reduces proliferation. Exposure starts on the plating day (day 0) and is continued over three days, without chemical renewal, until the experiment is terminated. The assay is terminated by the assessment of cell viability, cytotoxicity, and proliferation by BrdU. All endpoints are generated from the same experimental run and from each well/sphere in the 96-well plate.

| Structure (SMILES) | outcome | AC50 |
| --- | --- | --- |
| CC1(C)[C@@H](C=C(Cl)Cl)[C@@H]1C(=O)O[C@@H](C#N)c1ccc(F)c(Oc2ccccc2)c1 | inactive |  |
| [CH3][Hg][Cl] | inactive | 820 nM (active) |
| CCOP(=O)(OCC)OC(Cl)C(Cl)(Cl)Cl (configuration not stated) | inactive |  |
| COP(=O)(OC)SCN1C(=O)c2ccccc2C1=O | inactive |  |
| CC(=O)[O-].[Tl+] | inactive |  |
| CC(=O)[O-].CC(=O)[O-].O.O.O.[Pb+2] | inactive |  |
| CC1(C)[C@H](C(=O)O[C@H](C#N)c2cccc(Oc3ccccc3)c2)[C@@H]1C=C(Br)Br | inactive |  |
| C/C(=C/C=C/[C@@H](C)C(=O)O)[C@H]1CN[C@H](C(=O)O)[C@H]1CC(=O)O | inactive |  |
| [O-][Cl+3]([O-])([O-])O | inactive |  |
| CC1(C)[C@H](C=C(Cl)Cl)[C@H]1C(=O)OCc1c(F)c(F)cc(F)c1F | inactive |  |
| CC1(C)C(C=C(Cl)Cl)C1C(=O)O[C@H](C#N)c1cccc(Oc2ccccc2)c1 (some centres not stated) | inactive |  |
| CCOP(=O)(OCC)SCSC(C)(C)C | inactive |  |
| C[n+]1ccc(-c2cc[n+](C)cc2)cc1 | inactive |  |
| CNC1(c2ccccc2Cl)CCCCC1=O (configuration not stated) | inactive |  |
| Cn1nc(C(F)(F)F)c(CS(=O)(=O)C2=NOC(C)(C)C2)c1OC(F)F | inactive |  |
| CP(=O)(O)CCC(N)C(=O)O (configuration not stated) | inactive |  |

| Structure (SMILES) | outcome | AC50 |
| --- | --- | --- |
| Brc1ccc(Oc2cc(Br)c(Br)cc2Br)c(Br)c1 | inactive |  |
| Cc1ccc(OP(=O)(Oc2ccc(C)cc2)Oc2ccc(C)cc2)cc1 (tested in a mixture with another compound) | inactive |  |
| CNC(=N[N+](=O)[O-])NCC1CCOC1 (configuration not stated) | inactive |  |
| O=[As]O |  | 2960 nM (active) |
| CCOP(=S)(OCC)SCS(=O)C(C)(C)C (configuration not stated) | inactive |  |
| [Cd+2].[Cl-].[Cl-] | inactive |  |
| Brc1ccc(Oc2ccc(Br)cc2Br)c(Br)c1 | inactive |  |
| CC1(C)C(C=C(Cl)c2ccc(Cl)cc2)C1C(=O)OC(C#N)c1ccc(F)c(Oc2ccccc2)c1 (configuration not stated) | inactive |  |
| CC(C)CCCCCCCOP(=O)(Oc1ccccc1)Oc1ccccc1 | inactive |  |
| O=C1N[C@@H]2C(=C[C@H](O)[C@@H](O)[C@H]2O)c2cc3c(c(O)c21)OCO3 |  | 38.3 nM (active) |
| CC(C)CC(C)c1sccc1NC(=O)c1cn(C)nc1C(F)(F)F (configuration not stated) | inactive |  |
| CCOP(=O)(OCC)SCSCC | inactive |  |
| CCOP(=O)(Oc1cnc(C(C)(C)C)nc1)OC(C)C (configuration not stated) | inactive |  |
| C[n+]1ccc(-c2ccccc2)cc1 | inactive |  |
| CC1(C)C(C=C(Cl)Cl)[C@H]1C(=O)O[C@H](C#N)c1cccc(Oc2ccccc2)c1 (some centres not stated) | inactive |  |
